Results from PubChem BioAssay.
For some assays here: Measured potencies and affinities stand elsewhere. Calls of active or inactive are those of the source. Unless noted, no rule for the calls is given here.

Key:
[1] = antimalarial activity against Dd2 strain (AID 2302;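 active = growth inhibition above 50% at the single 2 µM test dose, taken to imply half-maximal potency below 2 µM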;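 also: 0% = DMSO untreated growth and 100% = chloroquine plus artemisinin killed control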); conditions: P. falciparum Dd2 in RBCs, LDH growth readout, 72 h; at 2 µM; stronger effect = higher value
[2] = human hepatoma cell viability loss – ATP luminescence, cytotoxicity control for P. falciparum antimalarial project, primary screen (AID 2303;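 active = inhibition above 50%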;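 also: 0% = DMSO wells and 100% = digitonin-killed cells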); conditions: HepG2 viability, 24-48 h, at 10 µM, stronger effect = higher value
[3] = target: L-lactate dehydrogenase (Plasmodium falciparum (isolate CDC / Honduras)) (UniProt Q27743); assay: PfLDH activity inhibition – cell lysate, 3D7 strain, counter-screen for P. falciparum growth inhibition project (AID 2304);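 also: 0% = vehicle and 100% = reference inhibitor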; conditions: P. falciparum 3D7 crude extract, LDH APAD/NBT absorbance; at 2 µM; stronger effect = higher value
[4] = inhibition of 3D7 malaria parasite growth – strain 3D7 (AID 2306);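 also: 0% = DMSO wells and 100% = chloroquine plus artemisinin control wells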; conditions: P. falciparum 3D7 erythrocytic growth, LDH absorbance, 72 h; at 2 µM; stronger effect = higher value
[5] = target: Calcium-dependent protein kinase 1 (Plasmodium falciparum (isolate 3D7)) (UniProt P62344); assay: PfCDPK1 kinase inhibitors, biochemical, TCAMS library (AID 1159585; cut-off not given, nearly all actives have IC50 up to about 0.98 µM;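 also: inhibitors leave more ATP so luminescence rises with inhibition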); conditions: recombinant PfCDPK1, Kinase-Glo ATP depletion luminescence
[6] = target: Plasmodium falciparum protein kinase 6 (PK6, PF3D7_1337100) (UniProt Q8IDW1); assay: PfPK6 kinase inhibitors, biochemical, TCAMS library (AID 1159586); conditions: recombinant PfPK6, Kinase-Glo ATP depletion luminescence
[7] = target: Protein kinase 7 (PK7), Plasmodium falciparum 3D7 (PF3D7_0213400) (UniProt Q7YTF7); assay: inhibition of Plasmodium PK7 catalytic activity – biochemical, TCAMS antimalarial set, Kinase-Glo luminescence (AID 1159587); conditions: recombinant PfPK7, Kinase-Glo ATP depletion luminescence
[8] = target: Calcium-dependent protein kinase 4 (Plasmodium falciparum (isolate 3D7)) (UniProt Q8IBS5); assay: PfCDPK4 kinase inhibitors, biochemical, TCAMS library (AID 1159588; cut-off not given, nearly all actives have IC50 up to about 0.91 µM); conditions: recombinant PfCDPK4, Kinase-Glo ATP depletion luminescence
Sequence of Calcium-dependent protein kinase 4 (Plasmodium falciparum (isolate 3D7)) (Q8IBS5 whole entry, looked up): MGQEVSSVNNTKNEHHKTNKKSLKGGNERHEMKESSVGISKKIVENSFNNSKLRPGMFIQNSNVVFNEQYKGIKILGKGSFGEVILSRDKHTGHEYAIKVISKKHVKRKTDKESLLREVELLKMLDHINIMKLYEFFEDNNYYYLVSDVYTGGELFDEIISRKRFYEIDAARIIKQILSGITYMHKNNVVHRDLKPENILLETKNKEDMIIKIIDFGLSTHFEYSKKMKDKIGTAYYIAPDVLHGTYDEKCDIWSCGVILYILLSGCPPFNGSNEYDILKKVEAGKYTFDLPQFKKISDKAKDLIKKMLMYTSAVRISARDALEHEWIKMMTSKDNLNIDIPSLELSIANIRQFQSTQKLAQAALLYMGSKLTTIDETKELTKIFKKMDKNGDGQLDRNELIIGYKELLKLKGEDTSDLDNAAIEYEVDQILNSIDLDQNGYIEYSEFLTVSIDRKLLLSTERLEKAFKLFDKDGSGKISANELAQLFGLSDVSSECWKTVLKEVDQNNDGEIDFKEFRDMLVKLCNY

Sequence of Protein kinase 7 (PK7), Plasmodium falciparum 3D7 (PF3D7_0213400) (Q7YTF7 1-343): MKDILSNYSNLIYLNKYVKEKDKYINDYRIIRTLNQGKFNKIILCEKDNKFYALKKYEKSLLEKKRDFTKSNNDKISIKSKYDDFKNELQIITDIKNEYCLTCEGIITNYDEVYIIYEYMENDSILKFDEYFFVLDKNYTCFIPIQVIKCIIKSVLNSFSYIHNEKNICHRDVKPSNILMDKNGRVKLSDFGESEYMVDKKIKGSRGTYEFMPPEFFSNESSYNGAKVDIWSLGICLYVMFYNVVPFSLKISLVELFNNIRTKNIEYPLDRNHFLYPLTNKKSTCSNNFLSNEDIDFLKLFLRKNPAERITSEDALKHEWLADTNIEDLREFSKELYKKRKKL
Sequence of Calcium-dependent protein kinase 1 (Plasmodium falciparum (isolate 3D7)) (P62344 whole entry, looked up): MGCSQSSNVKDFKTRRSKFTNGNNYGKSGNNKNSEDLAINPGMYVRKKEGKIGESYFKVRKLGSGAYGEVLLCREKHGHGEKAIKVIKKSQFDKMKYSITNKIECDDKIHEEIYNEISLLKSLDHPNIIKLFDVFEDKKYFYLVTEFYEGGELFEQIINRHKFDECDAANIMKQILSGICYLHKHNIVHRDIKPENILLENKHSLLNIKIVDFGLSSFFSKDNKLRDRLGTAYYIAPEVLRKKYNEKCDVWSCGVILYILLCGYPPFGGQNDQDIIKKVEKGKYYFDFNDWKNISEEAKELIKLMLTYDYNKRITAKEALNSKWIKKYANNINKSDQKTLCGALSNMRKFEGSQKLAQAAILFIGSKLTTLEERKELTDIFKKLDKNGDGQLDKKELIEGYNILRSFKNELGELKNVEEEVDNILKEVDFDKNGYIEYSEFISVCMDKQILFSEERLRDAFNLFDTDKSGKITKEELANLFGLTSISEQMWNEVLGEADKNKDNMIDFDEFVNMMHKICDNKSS
Sequence of L-lactate dehydrogenase (Plasmodium falciparum (isolate CDC / Honduras)) (Q27743 whole entry, looked up): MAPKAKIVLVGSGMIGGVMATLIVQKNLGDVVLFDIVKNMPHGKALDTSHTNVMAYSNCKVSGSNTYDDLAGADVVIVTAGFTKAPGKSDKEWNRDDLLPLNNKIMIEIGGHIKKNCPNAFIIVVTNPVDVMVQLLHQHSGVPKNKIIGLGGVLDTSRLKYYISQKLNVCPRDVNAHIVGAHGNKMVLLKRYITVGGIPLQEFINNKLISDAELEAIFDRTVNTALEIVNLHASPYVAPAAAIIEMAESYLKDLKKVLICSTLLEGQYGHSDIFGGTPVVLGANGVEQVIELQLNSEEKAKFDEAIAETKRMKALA
Sequence of Plasmodium falciparum protein kinase 6 (PK6, PF3D7_1337100) (Q8IDW1 1-305): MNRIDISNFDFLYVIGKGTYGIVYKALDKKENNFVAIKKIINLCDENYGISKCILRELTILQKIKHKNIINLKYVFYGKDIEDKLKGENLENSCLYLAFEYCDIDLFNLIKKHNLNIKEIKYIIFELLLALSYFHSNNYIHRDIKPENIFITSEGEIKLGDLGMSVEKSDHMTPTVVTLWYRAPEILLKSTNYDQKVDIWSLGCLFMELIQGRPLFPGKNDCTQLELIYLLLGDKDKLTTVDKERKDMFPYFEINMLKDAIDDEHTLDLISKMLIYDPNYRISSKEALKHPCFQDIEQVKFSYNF

Cn1c(=N)cc(-c2ccc(Br)cc2)c2c(=O)[nH]c(N)nc21
inactive: inhibition [2] 5% | inhibition [3] 1% | outcome [5] | outcome [6] | outcome [7] | outcome [8]
active: growth inhibition [1] 57% | growth inhibition [4] 80%

Cc1cccc2[nH]c(-c3cccc(-c4cccc(NC(=O)c5cnn6cccnc56)c4)c3)nc12
active: growth inhibition [4] 101%
inactive: growth inhibition [1] 17% | inhibition [2] 14% | inhibition [3] -3% | outcome [5] | outcome [6] | outcome [7] | outcome [8]

CNC(=O)C(NC(=O)c1ccccc1C(=O)OC)c1ccccc1 (stereo not given)
active: growth inhibition [4] 96%
inactive: growth inhibition [1] 2% | inhibition [2] 4% | inhibition [3] 3% | outcome [5] | outcome [6] | outcome [7] | outcome [8]

CCN(CC)CCNC(=O)c1ccc(NC(=O)c2cc3c(C)nn(-c4ccc(Cl)cc4)c3s2)cc1
inactive: inhibition [2] 24% | inhibition [3] -2% | outcome [5] | outcome [6] | outcome [7] | outcome [8]
active: growth inhibition [1] 78% | growth inhibition [4] 95%

CC(=O)NC1=NC(C)(C)N(OCCCOc2ccc(Cl)c(Cl)c2)C(NC(C)=O)=N1
active: growth inhibition [1] 94% | inhibition [2] 65% | growth inhibition [4] 96%
inactive: inhibition [3] 0% | outcome [5] | outcome [6] | outcome [7] | outcome [8]

Cc1cc(NCCc2ccccc2)nc(NC(=NCC(=O)OC(C)(C)C)Nc2ccc(C(F)(F)F)cc2)n1
active: growth inhibition [1] 97% | growth inhibition [4] 100%
inactive: inhibition [2] 23% | inhibition [3] 2% | outcome [5] | outcome [6] | outcome [7] | outcome [8]

CCS(=O)(=O)Nc1ccc2[nH]cc(C3CCN(CCC4CCN(C(=O)/C=C/c5ccc(Cl)c(Cl)c5)CC4)CC3)c2c1
active: growth inhibition [1] 94% | growth inhibition [4] 99%
inactive: inhibition [2] 34% | inhibition [3] -2% | outcome [5] | outcome [6] | outcome [7] | outcome [8]

O=C(Nc1ccc(OC2CCN(Cc3ccc(F)cc3)CC2)c(Cl)c1)c1ccco1
inactive: inhibition [2] 2% | inhibition [3] -4% | outcome [5] | outcome [6] | outcome [7] | outcome [8]
active: growth inhibition [1] 95% | growth inhibition [4] 95%

CN(CC(=O)Nc1cc(C(F)(F)F)ccc1-n1cncn1)Cc1nc2ccccc2s1
inactive: inhibition [2] 3% | inhibition [3] 0% | outcome [5] | outcome [6] | outcome [7] | outcome [8]
active: growth inhibition [1] 64% | growth inhibition [4] 87%

Cc1c(C(=O)[C@@H]2C[C@H]2CN2CCC(N3CCCCC3)CC2)sc2ccccc12
inactive: growth inhibition [1] 19% | inhibition [2] 35% | inhibition [3] -1% | outcome [5] | outcome [6] | outcome [7] | outcome [8]
active: growth inhibition [4] 94%

NC(=O)c1cccc(CNCc2ccc(-c3cccc(-c4nc5ccccc5[nH]4)c3)cc2)c1
inactive: inhibition [2] 29% | inhibition [3] 3% | outcome [5] | outcome [6] | outcome [7] | outcome [8]
active: growth inhibition [1] 94% | growth inhibition [4] 101%

CCN(CCCN1CCCCC1)c1cc(C)nc(Nc2ccc(C)c(Cl)c2)n1
inactive: inhibition [2] 32% | inhibition [3] -7% | outcome [5] | outcome [6] | outcome [7] | outcome [8]
active: growth inhibition [1] 100% | growth inhibition [4] 101%

COc1cc(CN=C(Nc2ccc(-c3ccccc3)cc2)Nc2ccc(C#N)cc2O)cc(OC)c1
inactive: inhibition [2] -4% | inhibition [3] 5% | outcome [5] | outcome [6] | outcome [7] | outcome [8]
active: growth inhibition [1] 64% | growth inhibition [4] 95%

CCCCN(CCCC)C(=NCCCCCCN=C(/N=C(/N)Nc1ccc(Cl)cc1)N(CCCC)CCCC)/N=C(/N)Nc1ccc(Cl)cc1
active: growth inhibition [1] 72% | growth inhibition [4] 81%
inactive: inhibition [2] -1% | inhibition [3] -5% | outcome [5] | outcome [6] | outcome [7] | outcome [8]

O=C1Nc2cccc3c2C1(CCCCN1CCC(c2c(-c4ccccc4)[nH]c4ccccc24)CC1)CCC3 (stereo not given)
inactive: growth inhibition [1] 33% | inhibition [2] 18% | inhibition [3] -1% | outcome [5] | outcome [6] | outcome [7] | outcome [8]
active: growth inhibition [4] 84%

CCCCCCCCNCc1c(O)ccc2ccccc12
active: growth inhibition [1] 94% | growth inhibition [4] 99%
inactive: inhibition [2] -11% | inhibition [3] 0% | outcome [5] | outcome [6] | outcome [7] | outcome [8]

COc1ccc(-c2cc(C(=O)N[C@@H](CC3CCCCC3)C(=O)NC3CCCc4ccccc43)ccc2O)cc1 (stereo not given in full)
inactive: inhibition [2] 7% | inhibition [3] -1% | outcome [5] | outcome [6] | outcome [7] | outcome [8]
active: growth inhibition [1] 97% | growth inhibition [4] 98%

COc1ccccc1C1CCN(C2CCC(NC(=O)c3cc4ccccc4[nH]3)CC2)CC1 (stereo not given)
active: growth inhibition [4] 88%
inactive: growth inhibition [1] 7% | inhibition [2] 49% | inhibition [3] 0% | outcome [5] | outcome [6] | outcome [7] | outcome [8]

Cc1ccc(C(=O)Nc2ccc(Nc3ccnc4cc(-c5ccccn5)ccc34)cc2O)cc1
active: growth inhibition [1] 100% | inhibition [2] 100% | growth inhibition [4] 100%
inactive: inhibition [3] 2% | outcome [5] | outcome [6] | outcome [7] | outcome [8]

COc1ccc2[nH]cc(C3CCN(CCC4CCN(C(=O)/C=C/c5ccc(Cl)c(Cl)c5)CC4)CC3)c2c1
active: growth inhibition [1] 56% | inhibition [2] 52% | growth inhibition [4] 101%
inactive: inhibition [3] 3% | outcome [5] | outcome [6] | outcome [7] | outcome [8]

COc1cc2ccccc2c(OC)c1CCNCCCCNCCc1c(OC)cc2ccccc2c1OC
inactive: growth inhibition [1] 30% | inhibition [3] 7% | outcome [5] | outcome [6] | outcome [7] | outcome [8]
active: inhibition [2] 100% | growth inhibition [4] 99%

Cc1[nH]c(C)c(C2CCC(c3ccc(Cl)cc3)CC2)c(=O)c1Cl (stereo not given)
active: growth inhibition [1] 97% | growth inhibition [4] 98%
inactive: inhibition [2] 37% | inhibition [3] -9% | outcome [5] | outcome [6] | outcome [7] | outcome [8]

ON=C(c1nc2ccccc2[nH]1)c1nc2ccccc2[nH]1
active: growth inhibition [1] 68% | growth inhibition [4] 93%
inactive: inhibition [2] 36% | inhibition [3] 6% | outcome [5] | outcome [6] | outcome [7] | outcome [8]

CC(C)(C)C/C=C\c1ccc(C(=O)NCC2CC2)cc1
inactive: inhibition [2] 0% | inhibition [3] -2% | outcome [5] | outcome [6] | outcome [7] | outcome [8]
active: growth inhibition [1] 88% | growth inhibition [4] 94%

CCN(CC)CCOc1cc2c(cc1Br)-c1cc(Br)c(OCCN(CC)CC)cc1C2=NO
active: growth inhibition [1] 98% | inhibition [2] 99% | growth inhibition [4] 100%
inactive: inhibition [3] -3% | outcome [5] | outcome [6] | outcome [7] | outcome [8]

O=C(/C=C/c1cccc(OC(F)(F)F)c1)NCCCCCN1CCC(c2c[nH]c3ccccc23)CC1
active: growth inhibition [4] 93%
inactive: growth inhibition [1] 13% | inhibition [2] 27% | inhibition [3] -6% | outcome [5] | outcome [6] | outcome [7] | outcome [8]

COC(=O)c1cccc(CNCc2ccc(-c3cccc(-c4nc5ccccc5[nH]4)c3)cc2)c1
inactive: growth inhibition [1] 46% | inhibition [2] 5% | inhibition [3] -3% | outcome [5] | outcome [6] | outcome [7] | outcome [8]
active: growth inhibition [4] 101%

CCCCC(CCCC)CN1C(=O)C(c2ccccc2)(c2ccccc2)N=C1N
active: growth inhibition [1] 96% | growth inhibition [4] 96%
inactive: inhibition [2] 28% | inhibition [3] -3% | outcome [5] | outcome [6] | outcome [7] | outcome [8]

O=C(Nc1cc(F)cc(-c2cccnc2)c1)c1ccc2c(=O)n(Cc3ccccc3)cnc2c1
active: growth inhibition [4] 98%
inactive: growth inhibition [1] 11% | inhibition [2] 7% | inhibition [3] 2% | outcome [5] | outcome [6] | outcome [7] | outcome [8]

COc1ccc(C=CC(=O)NC(=O)c2ccccc2OC(=O)c2ccccc2)cc1OC
inactive: inhibition [2] 12% | inhibition [3] 5% | outcome [5] | outcome [6] | outcome [7] | outcome [8]
active: growth inhibition [1] 90% | growth inhibition [4] 87%

CCc1cccc(NC(=O)c2ccc(CN3CCCN(CC4CCCCC4)CC3)cc2)c1
active: growth inhibition [4] 84%
inactive: growth inhibition [1] 36% | inhibition [2] 44% | inhibition [3] 0% | outcome [5] | outcome [6] | outcome [7] | outcome [8]

C=Cc1ccccc1C1(O)CCN(CCCCNC(=O)c2ccc(-c3ccc(C#N)cc3)cc2)CC1
active: growth inhibition [1] 64% | growth inhibition [4] 88%
inactive: inhibition [2] 27% | inhibition [3] 0% | outcome [5] | outcome [6] | outcome [7] | outcome [8]

Cc1cc(-c2cccc(CNCc3ccc(F)cc3)c2)ccc1S(=O)(=O)NCCN1CCCC1
active: growth inhibition [1] 64% | growth inhibition [4] 101%
inactive: inhibition [2] 49% | inhibition [3] 4% | outcome [5] | outcome [6] | outcome [7] | outcome [8]

O=S(=O)(NCCN1CCCC1)c1ccc(-c2cccc(CNCc3ccc(F)cc3)c2)s1
inactive: inhibition [2] 48% | inhibition [3] 4% | outcome [5] | outcome [6] | outcome [7] | outcome [8]
active: growth inhibition [1] 50% | growth inhibition [4] 99%

CC(C)CCN=C(N)c1ccc(OCCCCCOc2ccc(C(N)=NCCC(C)C)cc2)cc1
active: growth inhibition [1] 94% | growth inhibition [4] 98%
inactive: inhibition [2] 5% | inhibition [3] 5% | outcome [5] | outcome [6] | outcome [7] | outcome [8]

CS(=O)(=O)Nc1cccc(-c2cnc3[nH]cc(-c4ccc(C(=O)O)cc4)c3c2)c1
active: growth inhibition [1] 82% | growth inhibition [4] 98%
inactive: inhibition [2] -11% | inhibition [3] 0% | outcome [5] | outcome [6] | outcome [7] | outcome [8]

OC(CN1CCN(C2CCCCC2)CC1)Cn1c2ccccc2c2cc(Br)ccc21 (stereo not given)
inactive: inhibition [2] 14% | inhibition [3] -2% | outcome [5] | outcome [6] | outcome [7] | outcome [8]
active: growth inhibition [1] 89% | growth inhibition [4] 97%

CCCc1cc2c3c(N)nc(N)nc3ccc2n1C(CC)CC
active: growth inhibition [1] 73% | inhibition [2] 70% | growth inhibition [4] 102%
inactive: inhibition [3] -1% | outcome [5] | outcome [6] | outcome [7] | outcome [8]

CC(C)Nc1nc(NCCc2cnc[nH]2)nc(NCc2ccc(Cl)c(Cl)c2)n1
active: growth inhibition [4] 88%
inactive: growth inhibition [1] -1% | inhibition [2] -3% | inhibition [3] 7% | outcome [5] | outcome [6] | outcome [7] | outcome [8]

CN1CCN(CC(=O)Nc2ccc(-c3ccc(-c4nc5ccccc5[nH]4)s3)cc2)CC1
active: growth inhibition [4] 101%
inactive: growth inhibition [1] 49% | inhibition [2] 12% | inhibition [3] -1% | outcome [5] | outcome [6] | outcome [7] | outcome [8]
